“And” between values parts separate entries of the source, which are not always exact repeats. Equal entries are not always repeated. Results filed as inconclusive are left out. The source made the active and inactive calls. Rule for the calls, unless noted: active = hit-call score of the fitted dose curve at least 0.9, where 1 is the maximum; inactive = score below 0.9.
What was measured:
[1] = CCTE_Harrill_HTTr_Apoptosis_MCF7: CCTE's 6-hour Apoptosis Assessment for the High-Throughput Transcriptomics (HTTr) Platform, in MCF-7 cells cultured in DMEM + 10% fetal bovine serum, Harrill Lab (AID 2284011)
How it was run: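 Apoptosis in MCF-7 cells grown in DMEM with 10% fetal bovine serum was scored after a six hour exposure by high content imaging of caspase-3/7 activation (CellEvent Caspase 3/7 Green), with DMSO serving as negative control and baseline.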

[2] = CCTE_Harrill_HTTr_CellCount_MCF7: CCTE's Cell Proliferation Assessment for the High-Throughput Transcriptomics (HTTr) Platform, Harrill Lab (AID 2284012; active = hit-call score of the fitted dose curve at least 0.9, where 1 is the maximum;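 note: cells exposed to compound for six hours; intended direction is loss of nuclei count meaning fewer cells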)
How it was run: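 MCF7 cells exposed 6 hours to an eight-point dilution series; Hoechst-stained nuclei counted by high-content imaging. Bidirectional curve fitting against DMSO baseline.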

[3] = CCTE_Shafer_MEA_acute_burst_number: CCTE's Neural Acute Assay for Single-Electrode Bursts, Shafer Lab (AID 2284013)
How it was run: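 Spontaneous network activity of primary rat cortical neurons was recorded extracellularly on microelectrode arrays at 37 C, with 40-min periods before and during exposure to 0.03-40 uM compound on DIV 13 or 15.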

[4] = CCTE_Shafer_MEA_acute_burst_duration_mean: CCTE's Neural Acute Assay for Mean Burst Duration, Shafer Lab (AID 2284014);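 note: hits are decreases in mean burst duration relative to DMSO controls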
How it was run: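 Read-out is the per-well percent change in mean burst duration (first to last spike within a single-electrode burst) between 40-min recordings before and after compound. Cultures were primary rat cortical neurons on MEAs, dosed at 0.03-40 uM on DIV 13 or 15.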

[5] = CCTE_Shafer_MEA_acute_interburst_interval_mean: CCTE's Neural Acute Assay for Mean Interburst Interval, Shafer Lab (AID 2284016);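 note: percent change of mean interburst interval versus each well's own pre-dose baseline; curves fitted for decrease in interburst interval relative to DMSO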
How it was run: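 Percent change in mean single-electrode interburst interval was calculated per well from 40 min recordings before and after compound (0.03-40 uM). Recordings were made at 37 C on rat cortical cultures at DIV 13 or 15, with spikes detected at 8x rms threshold.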

[6] = CCTE_Shafer_MEA_acute_burst_percentage_mean: CCTE's Neural Acute Assay for Percentage of Spikes in a Burst, Shafer Lab (AID 2284017);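 for AC50: curve fitted for loss of signal so potency reflects decreased burst percentage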
How it was run: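 Well-level mean burst percentage from a 40-min recording after compound (0.03-40 uM) expressed as percent change from a 40-min baseline at 37C. Cultures: primary rat cortical neurons on MEA, dosed on DIV 13 or 15; fitted downward relative to DMSO.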

[7] = CCTE_Shafer_MEA_acute_burst_percentage_std: CCTE's Neural Acute Assay for Standard Deviation of Burst Percentage, Shafer Lab (AID 2284018);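 note: fitted in the negative direction so actives lower burst percentage SD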
How it was run: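 Value is percent change from baseline in the across-electrode SD of spikes-in-bursts percentage, wells with >/= 10 active electrodes. Acute 40-min exposure to 0.03-40 uM on DIV 13 or 15 rat cortical cultures, recorded at 37 C after 40-min baseline.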

[8] = CCTE_Shafer_MEA_acute_per_network_burst_spike_number_mean: CCTE's Neural Acute Assay for Average Number of Spikes in a Network Burst, Shafer Lab (AID 2284019);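 for AC50: curve fitted for loss of signal so actives reduce spikes per network burst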
How it was run: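 Read-out is mean spike count per network burst, taken as percent change between a 40-min pre-exposure and a 40-min post-exposure recording per well. Rat primary cortical neurons on MEAs at 37 C, DIV 13 or 15; compounds at 0.03-40 uM.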

[9] = CCTE_Shafer_MEA_acute_per_network_burst_spike_number_std: CCTE's Neural Acute Assay for Standard Deviation of Number of Spikes in a Network Burst, Shafer Lab (AID 2284020);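 note: fitted for decrease in spike-number SD versus DMSO so actives lower it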
How it was run: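 Spontaneous network activity of primary rat cortical neurons is recorded extracellularly before and after a 40-min compound exposure (0.03-40 uM) at 37 C. The endpoint is the well's percent change in burst spike-number SD.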

[10] = CCTE_Shafer_MEA_acute_per_network_burst_electrodes_number_mean: CCTE's Neural Acute Assay for Mean Number of Electrodes in a Network Burst, Shafer Lab (AID 2284021);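 note: curves fitted for decreases only so hits reduce electrodes per burst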
How it was run: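 Percent change from baseline in average electrode count per network burst, rat cortical cultures on 48-well MEAs; 40-min recordings each side of exposure, DIV 13 or 15; threshold 8x rms noise; DMSO as negative control.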

[11] = CCTE_Shafer_MEA_acute_network_burst_percentage: CCTE's Neural Acute Assay for Percentage of Network Bursts, Shafer Lab (AID 2284022);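 note: curves fitted for loss so actives lower network burst percentage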
How it was run: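 On DIV 13 or 15, at least three wells of rat cortical neurons per compound are dosed at 0.03-40 uM. Spontaneous firing is detected at 8x rms noise for 40 min before and after dosing at 37 C. The percent change in network-burst spike share is reported.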

[12] = CCTE_Shafer_MEA_acute_cross_correlation_area: CCTE's Neural Acute Assay for Area of Cross Correlation, Shafer Lab (AID 2284024);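 note: area under pooled inter-electrode spike cross-correlation near zero lag as percent change from own baseline; curves fitted for loss of cross-correlation area so actives lower synchrony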
How it was run: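 Extracellular recordings from cultured rat cortical neurons measure network synchrony as cross-correlation area; each well's post-compound value (0.03-40 uM, 40 min) is compared with its own 40 min baseline to give percent change.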

[13] = CCTE_Shafer_MEA_acute_cross_correlation_HWHM: CCTE's Neural Acute Assay for Cross Correlation at Half Width at Half Maximum, Shafer Lab (AID 2284026);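 note: percent change per well from pre-dose baseline in spike cross-correlogram half width; hits are a decrease in cross-correlogram half width relative to DMSO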
How it was run: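 Percent change in cross-correlogram half width at half maximum, narrower meaning more synchrony, was derived per well from paired 40-min recordings before and during exposure to 0.03-40 uM compound in rat cortical cultures at 37 C.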

[14] = CCTE_Shafer_MEA_acute_synchrony_index: CCTE's Neural Acute Assay for Synchrony, Shafer Lab (AID 2284027);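 note: network synchrony index of spontaneous spiking in primary rat cortical neurons on MEAs; fitted for loss of signal so actives lower synchrony relative to DMSO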
How it was run: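 Primary rat cortical neurons on 48-well MEAs, dosed at 0.03–40 uM on DIV 13 or 15. Spikes are recorded for 40 min at 37C before and after exposure, and synchrony index (0–1) is expressed as percent change from baseline per well.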

[15] = CCTE_Deisenroth_AIME_96WELL_CTox_Active: Cytotoxicity Assessment (CTOX) in CCTE's 96-well Estrogen Receptor Transactivation Assay with AIME metabolic competence (metabolism positive), Deisenroth Lab (AID 2284028; active = hit-call score of the fitted dose curve at least 0.9, where 1 is the maximum)
How it was run: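 Chemicals (0.002–200 uM) were first incubated 2 h with alginate-immobilized phenobarbital/beta-naphthoflavone-induced male rat liver S9; conditioned medium then went onto VM7Luc4E2 cells for 24 h, with viability read by protease-substrate fluorescence, fitted bidirectionally.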

[16] = CCTE_Shafer_MEA_dev_firing_rate_mean: CCTE's Neural Network Formation Assay for Mean Firing Rate, Shafer Lab (AID 2284031);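 for AC50: curve fitted for loss of firing so AC50 reflects decreased mean firing rate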
How it was run: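 Primary rat cortical neurons on 48-well MEA plates, exposed from plating day 0 with dosing renewed on DIV 5 and 9. Mean well firing rate over active electrodes, recorded days 5, 7, 9, 12, summarised as trapezoidal AUC.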

[17] = CCTE_Shafer_MEA_dev_active_electrodes_number: CCTE's Neural Network Formation Assay for Number of Active Electrodes, Shafer Lab (AID 2284040; active = hit-call score of the fitted dose curve at least 0.9, where 1 is the maximum;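 for AC50: potency for loss of active electrodes versus DMSO so lower counts are hits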)
How it was run: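 Primary rat cortical neurons on 16-electrode MEA wells, exposed from day 0 through day 12 with compound renewed at DIV 5 and 9 feeds. Active electrodes (mean firing ≥5 spikes/min) counted at DIV 5, 7, 9, 12; trapezoidal AUC across days, loss-of-signal versus DMSO.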

[18] = CCTE_Deisenroth_AIME_384WELL_CTox_Active: Cytotoxicity Assessment (CTOX) in CCTE's 384-well Estrogen Receptor Transactivation Assay with AIME metabolic competence (metabolism positive), Deisenroth Lab (AID 2284037; active = hit-call score of the fitted dose curve at least 0.9, where 1 is the maximum;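 note: activity means signal loss indicating cell death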)
How it was run: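 Cytotoxicity in VM7Luc4E2 breast cells, 24 hour, measured as protease-substrate fluorescence loss, after 2-hour metabolic conditioning with induced rat hepatic S9 in alginate microspheres. Concentrations 0.002 - 200 uM, 10 points, bidirectional fitting.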

[19] = target: Estrogen receptor (Homo sapiens) (UniProt P03372); experiment: CCTE_Deisenroth_AIME_384WELL_LUC_Inactive: CCTE's 384-well Estrogen Receptor Transactivation Assay without AIME metabolic competence (ERTA luciferase; metabolism negative), Deisenroth Lab (AID 2284038; active = hit-call score of the fitted dose curve at least 0.9, where 1 is the maximum;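 note: VM7Luc4E2 breast cells given medium preincubated 2 h with S9-free microspheres; hits raise estrogen receptor luciferase signal so potencies reflect agonists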)
How it was run: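 Metabolism-negative mode: chemicals (10-point, 0.002–200 uM) held 2 h with alginate-water microspheres, then conditioned medium applied to VM7Luc4E2 cells for 24 h. Luciferase induction referenced to 17beta-estradiol.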

[20] = target: Estrogen receptor (Homo sapiens) (UniProt P03372); experiment: CCTE_Deisenroth_AIME_384WELL_LUC_Shift: CCTE's 384-well Estrogen Receptor Transactivation Assay with AIME metabolic competence data shift (ERTA luciferase; difference in metabolism positive and negative), Deisenroth Lab (AID 2284041);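 note: shift is response with S9 minus without S9 so positive means metabolism raised ER signal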
How it was run: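 Test chemicals (0.002–200 uM, 10-point) were pre-incubated 2 h with alginate microspheres containing phenobarbital/beta-naphthoflavone-induced male Sprague Dawley rat liver S9 or water, then medium was transferred to VM7Luc4E2 cells for 24 h luciferase readout; shift = S9-positive minus S9-negative normalized response.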

Estrogen receptor (Homo sapiens), sequence (P03372 whole entry, looked up): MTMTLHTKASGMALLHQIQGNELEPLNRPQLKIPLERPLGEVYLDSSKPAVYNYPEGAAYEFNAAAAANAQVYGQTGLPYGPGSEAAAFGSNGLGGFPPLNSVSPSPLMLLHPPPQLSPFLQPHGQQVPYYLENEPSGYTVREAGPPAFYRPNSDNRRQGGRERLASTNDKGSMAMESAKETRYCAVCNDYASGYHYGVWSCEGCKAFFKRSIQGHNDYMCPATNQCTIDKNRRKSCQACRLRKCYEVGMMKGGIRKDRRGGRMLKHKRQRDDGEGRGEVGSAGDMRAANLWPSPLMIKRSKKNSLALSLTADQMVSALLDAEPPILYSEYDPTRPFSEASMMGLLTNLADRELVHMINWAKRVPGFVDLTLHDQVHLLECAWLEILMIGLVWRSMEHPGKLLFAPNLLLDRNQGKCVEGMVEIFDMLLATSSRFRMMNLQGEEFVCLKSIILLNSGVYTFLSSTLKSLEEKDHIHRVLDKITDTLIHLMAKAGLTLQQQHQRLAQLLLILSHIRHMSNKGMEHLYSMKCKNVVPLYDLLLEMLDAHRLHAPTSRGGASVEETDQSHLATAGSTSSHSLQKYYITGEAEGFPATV

## N#CC(Br)Br
[1]
  outcome: inactive
[2]
  outcome: inactive
[3]
  outcome: inactive
[4]
  outcome: inactive
[5]
  outcome: inactive
[6]
  outcome: inactive
[7]
  outcome: inactive
[8]
  outcome: inactive
[9]
  outcome: inactive
[10]
  outcome: inactive
[11]
  outcome: inactive
[12]
  outcome: inactive
[13]
  outcome: inactive
[14]
  outcome: inactive

## CS(=O)(=O)NC(=O)c1cc(Oc2ccc(C(F)(F)F)cc2Cl)ccc1[N+](=O)[O-]
[1]
  outcome: inactive
[2]
  outcome: inactive

## CC(O)CCO (stereo not given)
[1]
  outcome: inactive
[2]
  outcome: inactive

## Cc1ccc(N)cc1
[1]
  outcome: inactive
[2]
  outcome: inactive

## Cn1cc(-c2ccccc2)c(=O)c(-c2cccc(C(F)(F)F)c2)c1
[1]
  outcome: inactive

## Cc1ccc(N=C=O)cc1N=C=O
[1]
  outcome: inactive

## N#CC(Br)(Br)C(N)=O
[1]
  outcome: inactive
[2]
  outcome: inactive

## Clc1ccc(Cl)c(Cl)c1
[1]
  outcome: inactive

## CC(C)(C)OOC(C)(C)CCC(C)(C)OOC(C)(C)C
[1]
  outcome: inactive
[2]
  outcome: inactive

## CCCCOC(=O)c1ccccc1C(=O)OCc1ccccc1
[1]
  outcome: inactive
[2]
  outcome: inactive
[3]
  AC50: 2.71 µM (active)
[4]
  outcome: inactive
[5]
  AC50: 3.83 µM (active)
[6]
  AC50: 6.09 µM (active)
[7]
  AC50: 5 µM (active)
[8]
  AC50: 2.58 µM (active)
[9]
  AC50: 5 µM (active)
[10]
  AC50: 5 µM (active)
[11]
  AC50: 8.11 µM (active)
[12]
  outcome: inactive
[13]
  AC50: 6.42 µM (active)
[14]
  AC50: 7.33 µM (active)
[15]
  outcome: inactive
[16]
  outcome: inactive
[17]
  AC50: 22.7 µM (active)

## O=C(O)C1C2CCC(O2)C1C(=O)O (stereo not given)
[1]
  outcome: inactive
[2]
  outcome: inactive

## Cc1cccc(N)c1N
[1]
  outcome: inactive

## Brc1ccc(Oc2ccccc2)cc1
[1]
  outcome: inactive
[2]
  outcome: inactive

## CCC12COCN1COC2
[1]
  outcome: inactive
[2]
  outcome: inactive

## C[N+](C)(C)CC1CO1 (stereo not given)
[1]
  outcome: inactive
[3]
  outcome: inactive
[4]
  outcome: inactive
[5]
  outcome: inactive
[6]
  outcome: inactive
[7]
  outcome: inactive
[8]
  outcome: inactive
[9]
  outcome: inactive
[10]
  outcome: inactive
[11]
  outcome: inactive
[12]
  outcome: inactive
[13]
  outcome: inactive
[14]
  outcome: inactive
[18]
  outcome: inactive
[19]
  outcome: inactive
[20]
  outcome: inactive

## [O-][Cl+]O
[1]
  outcome: inactive
[16]
  outcome: inactive
[18]
  outcome: inactive
[19]
  outcome: inactive
[17]
  outcome: inactive
[20]
  outcome: inactive

## O=C1CCCO1
[1]
  outcome: inactive
[2]
  outcome: inactive
[18]
  outcome: inactive

## ClC1=C(Cl)[C@]2(Cl)[C@H]3[C@H]([C@@H]4C=C[C@H]3C4)[C@@]1(Cl)C2(Cl)Cl
[1]
  outcome: inactive
[2]
  outcome: inactive
[3]
  outcome: inactive
[4]
  outcome: inactive
[5]
  outcome: inactive
[6]
  outcome: inactive
[7]
  outcome: inactive
[8]
  outcome: inactive
[9]
  outcome: inactive
[10]
  outcome: inactive
[11]
  outcome: inactive
[12]
  outcome: inactive
[13]
  outcome: inactive
[14]
  outcome: inactive
[16]
  AC50: 3.92 µM (active)
[17]
  AC50: 5.34 µM (active)

## CCCCCCCCn1sccc1=O
[1]
  AC50: 45.9 µM (active)
[2]
  AC50: 50 µM (active)
[3]
  outcome: inactive
[4]
  AC50: 6.78 µM (active)
[5]
  outcome: inactive
[6]
  AC50: 8.26 µM (active)
[7]
  outcome: inactive
[8]
  AC50: 3.28 µM (active)
[9]
  AC50: 7.57 µM (active)
[10]
  AC50: 6.8 µM (active)
[11]
  AC50: 8.61 µM (active)
[12]
  outcome: inactive
[13]
  AC50: 11.5 µM (active)
[14]
  AC50: 6.04 µM (active)
[18]
  AC50: 196 µM (active)
[20]
  AC50: 14 µM (active)

## O=P(OCCCl)(OCCCl)OCCCl
[1]
  outcome: inactive
[2]
  outcome: inactive
[3]
  outcome: inactive
[4]
  outcome: inactive
[5]
  outcome: inactive
[6]
  outcome: inactive
[7]
  outcome: inactive
[8]
  outcome: inactive
[9]
  outcome: inactive
[10]
  outcome: inactive
[11]
  outcome: inactive
[12]
  outcome: inactive
[13]
  outcome: inactive
[14]
  outcome: inactive
[16]
  outcome: inactive
[17]
  outcome: inactive

## CNC(=O)Oc1cccc2c1OC(C)(C)C2
[1]
  outcome: inactive
[16]
  outcome: inactive
[19]
  AC50: 53.8 µM (active)
[17]
  AC50: 17 µM (active) and 49.6 µM (active)
[20]
  AC50: 45.4 µM (active)

## [Cl-].[Cl-].[Hg+2]
[1]
  outcome: inactive
[2]
  outcome: inactive
[3]
  outcome: inactive
[4]
  AC50: 29.8 µM (active)
[5]
  outcome: inactive
[6]
  AC50: 20 µM (active)
[7]
  outcome: inactive
[8]
  outcome: inactive
[9]
  outcome: inactive
[10]
  AC50: 24.6 µM (active)
[11]
  outcome: inactive
[12]
  outcome: inactive
[13]
  AC50: 29.3 µM (active)
[14]
  AC50: 28.2 µM (active)
[16]
  AC50: 0.911 µM (active)
[17]
  AC50: 0.543 µM (active)

— PubChem BioAssay (EPA / NIEHS)
